# Bioassay records deposited in PubChem by The Scripps Research Institute Molecular Screening Center.
# Hits are enriched below; roughly 4.8% of the tested compounds scored in any of these assays.
# SMARCA2 activ – activators of SMARCA2 function. actives 1% (n = 370,000). activation, % at 9.1 µM. AID 652017. MG213 cells, MMTV-luciferase reporter, dexamethasone, overnight; in the data active = activation above about 7.8%
# DAX1 inh-1 – inhibitors of human orphan nuclear receptor DAX1 (NR0B1); HEK293 Gal4-DAX1 luciferase reporter, luminescence; inhibition, % at 6.75 µM; actives 0.99% (n = 340,000); AID 504766;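 active = inhibition above the mean over all tested compounds plus 3 SD, cut at about 4.2% in these data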;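 note: inhibition shows as a rise in luminescence from relieved DAX1 repression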
# Target sequence (P51843 207-470 limits assumed): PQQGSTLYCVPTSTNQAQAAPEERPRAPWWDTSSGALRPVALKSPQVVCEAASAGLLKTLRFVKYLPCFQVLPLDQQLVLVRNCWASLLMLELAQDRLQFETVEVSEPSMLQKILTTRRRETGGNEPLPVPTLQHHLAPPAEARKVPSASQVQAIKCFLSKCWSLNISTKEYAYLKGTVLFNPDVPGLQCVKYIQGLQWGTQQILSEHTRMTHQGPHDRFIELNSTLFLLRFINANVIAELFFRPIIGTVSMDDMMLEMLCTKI
# ssDAF12 agonist – activates DAF-12 receptor from parasite S. stercoralis; HEK293 ssDAF-12/GRIP1 lit1-tk-luc reporter, luminescence; % of 3 µM dafachronic acid response; activation, % at 6.8 µM; actives 1% (n = 370,000); AID 652126;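 active = activation above the mean over all tested compounds plus 3 SD, cut at about 0.9% in these data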
# hcDAF12 agonist – activators of H. contortus DAF-12 nuclear receptor | HEK293 hcDAF-12 lit1-tk-luc reporter, luminescence; 0% DMSO, 100% Δ7-dafachronic acid | activation, % at 6.8 µM | actives 1.4% (n = 370,000);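 active = activation above the mean of all tested compounds plus 3 SD, cut at about 5.5% in these data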
# DAX1 inh-2 – DAX1 (NR0B1) inhibition, primary screen; HEK293T StAR-luciferase reporter, SF-1/DAX-1 repression relief; inhibition, % at 6.8 µM; actives 1.1% (n = 370,000);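 active = inhibition above the mean over all tested compounds plus 3 SD, cut at about 3.6% in these data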;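 note: higher inhibition means more luminescence from relief of DAX-1 repression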
# hgDAF12 agonist – agonists of H. glycines DAF-12 nuclear receptor; HEK293 GAL4-hgDAF12 UAS-luciferase reporter, agonist luminescence; normalized to butyrate control; activation, % at 6.8 µM; actives 1.8% (n = 370,000); AID 687014;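 active = activation above a cutoff set at the mean of all screened compounds plus 3 SD, cut at about 10% in these data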
# A number is an active result; 0 = inactive; - = not tested or not shown; ! = not active in a repeat.
SMILES,SMARCA2 activ,DAX1 inh-1,ssDAF12 agonist,hcDAF12 agonist,DAX1 inh-2,hgDAF12 agonist
CCc1cccc(Nc2cc(C)nc3nc(C)nn23)c1,0,4.3,0,0,0,0
Cc1c(Cl)cccc1NC(=O)c1cc(-c2ccccc2O)n[nH]1,0,0,0,0,0,0
Cc1c(NC(=O)C2CCCN(S(=O)(=O)c3c(C(C)C)cc(C(C)C)cc3C(C)C)C2)c(=O)n(-c2ccccc2)n1C (stereo unspecified),0,-,0,0,0,0
[N-]=[N+]=CC(=O)CNC(=O)[C@@H](Cc1ccccc1)N1C(=O)c2ccccc2C1=O,0,0,0,0,0,0
O=C(NCCc1ccccc1)c1noc2c1CCCCC2,0,0,0,0,4.3,12
COc1ccc(CN(C(=O)c2ccco2)c2ccccc2)cc1,0,0,0,5.9,0,0
CCC(=O)N1CCc2cc(Br)c(S(=O)(=O)NC3CCN(Cc4ccccc4)CC3)cc21,0,-,0,0,0,0
CCN(CC)C(=O)O[C@H]1CC[C@@]23CCCN2C(=O)CCC[C@H]3[C@H]1C,-,-,0,0,-,0
C[C@@H]1CNC(=O)c2c(C(=O)N3CCN(c4ccccc4)CC3)ncn21,0,-,0,0,0,0
CC1=NN(C(N)=S)C(=O)C1N=Nc1ccc(C)c(Br)c1 (stereo unspecified),0,0,0,6.1,0,0
CCOc1ccc(CCNC(=O)c2cc3sccc3n2Cc2ccccc2)cc1OCC,-,-,0,0,-,0
O=C(O)c1cccc(N2C(=O)c3ccc(C(=O)c4cccc([N+](=O)[O-])c4)cc3C2=O)c1,0,0,5.8,0,0,0
Cc1cnc(C(=O)Nc2ccc(C(C)C)cc2)cn1,0,0,0,0,0,12.4
Cc1nnc(SCC(=O)N2CCN(C(=O)c3ccco3)CC2)n1C,0,4.7,0,0,0,0
CCN(CC)CCCNC(=O)c1cc2cc(Cl)ccc2nc1N,0,-,0,0,0,0
O=C(O)c1ccc(NN=Cc2cc(=O)[nH]c(=O)[nH]2)cc1,0,0,0,0,0,0
CCOc1ccc2nc(SCc3ccccc3C#N)sc2c1,0,0,0,0,0,10.6
Cc1ccc(-n2c(C)cc(C(=O)CSc3nnnn3C)c2C)cc1,0,0,0,0,0,11.6
COc1ccc(N2CCN(CCNS(=O)(=O)c3c(C(C)C)cc(C(C)C)cc3C(C)C)CC2)cc1,0,-,0,0,0,0
CC(C)CCN(C)C1CCN(C(=O)Nc2ccc3c(c2)OCO3)CC1,0,-,0,0,0,0
Clc1cc(Cl)c2nc(N3CCCC3)sc2c1,0,0,0,0,0,11
COc1cccc(C2c3c(ncn(-c4ccccc4)c3=N)Oc3ccc4ccccc4c32)c1OC (stereo unspecified),-,-,0,0,-,0
O=C(Nc1ccc(NC(=O)c2ccccc2Cl)nc1)c1ccco1,0,0,0,0,0,0
O=C(NNC(=O)c1cccs1)c1csc(N2CCOCC2)n1,0,0,1.2,0,0,0
O=C(Nc1ccc(Cl)cc1)C1CCCN1S(=O)(=O)c1cccc2cccnc12 (stereo unspecified),0,-,0,0,0,0
SMILES,SMARCA2 activ,DAX1 inh-1,ssDAF12 agonist,hcDAF12 agonist,DAX1 inh-2,hgDAF12 agonist
O=C(Cn1nnc(-c2ccccc2)n1)Nc1ccc2c(c1)OCO2,0,0,0,0,0,0
CC(=S)/C=C1\Sc2ccccc2N1C,0,0,0,0,0,0
CN1C(=O)C(O)(c2nnc(-c3ccccc3)o2)c2ccccc21 (stereo unspecified),0,0,1.1,0,0,0
COC(=O)[C@]12C[C@H](CC(=O)NCCC(C)C)C(=O)N(CCC3=CCCCC3)C1=C[C@H](C1CCCC1)O[C@@H]2C,0,-,0,0,0,0
COc1ccccc1NC(=O)OC[C@@H]1CSCCS(=O)(=O)N1,0,-,0,0,0,0
O=C1CCCC/C1=C\Nc1ccc(Cl)cn1,0,4.3,0,0,0,0
COc1ccc(NC(=O)Nc2ccc(F)cc2F)cc1,0,0,1.1,0,0,0
CCc1ccc(Nc2nnc(SCC(=O)N(C)C3CCS(=O)(=O)C3)s2)cc1 (stereo unspecified),0,0,0,0,0,12.2
Cc1csc(NC(=O)c2cccn2C)n1,0,0,0,0,0,12
N#Cc1cccc(C#N)c1N1CCC(C#N)CC1,0,-,0,0,0,11
CCOc1ccc(C(=O)NCc2cccs2)cc1,7.9,0,0,0,0,0
